Assay results reported in PubChem BioAssay AID1159580 (chemical genetic matrix, 2015).
Values joined by “and” are separate entries in the source; they are usually repeats but may differ in a detail not shown here. Identical values can stand only once. Among all 5,500 compounds or so, about 2,000 (36%) were called active. Roughly 18% stayed inconclusive and do not appear here. Rule as the data show it: active = normalized growth mostly below about 0.91 (no sharp cut-off); inconclusive = no clear call, values can overlap the other calls; inactive = mostly above about 0.92. The list shows a part of the results.

Test: chemical genetic growth profiling, strain panel (AID 1159580);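 also: tested at 20 µM; growth read once vehicle control cultures reached saturation at 30 °C; 1 = growth at the plate median or of vehicle wells; lower values mean less growth of the strain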
Conditions: S. cerevisiae deletion strains, growth OD

Measured: normalized growth

OCC(O)C(O)C(O)C(O)C(O)CO (configuration not stated)
inactive: locus YAL021C, strain ccr4, hits give low values 0.995 | locus YAL026C, strain drs2, hits give low values 0.991 | locus YAL030W, strain snc1, hits give low values 0.99 | locus YBL061C, strain skt5, hits give low values 0.989 | locus YBR009C, strain hhf1, hits give low values 1 | locus YBR021W, strain FUR4, hits give low values 1.02 | locus YBR023C, strain chs3, hits give low values 0.995 | locus YBR171W, strain sec66, hits give low values 0.991 | locus YBR229C, strain ROT2, hits give low values 0.96 | locus YBR231C, strain swc5, hits give low values 0.991 | locus YBR279W, strain paf1, hits give low values 0.991 | locus YCL011C, strain gbp2, hits give low values 0.999 | locus YCL016C, strain dcc1, hits give low values 0.989 | locus YCL029C, strain bik1, hits give low values 0.974 | locus YCL061C, strain MRC1, hits give low values 0.99 | locus YCL069W, strain vba3, hits give low values 1 | locus YCR088W, strain abp1, hits give low values 0.989 | locus YDL005C, strain med2, hits give low values 1 | locus YDL035C, strain GPR1, hits give low values 1.01 | locus YDL040C, strain nat1, hits give low values 0.982 | locus YDL074C, strain BRE1, hits give low values 1.05 | locus YDL101C, strain DUN1, hits give low values 1.01 | locus YDL185W, strain tfp1, hits give low values 0.954 | locus YDL192W, strain arf1, hits give low values 1 | locus YDR001C, strain nth1, hits give low values 0.99 | locus YDR069C, strain doa4, hits give low values 0.995 | locus YDR101C, strain arx1, hits give low values 0.974 | locus YDR137W, strain rgp1, hits give low values 1.02 | locus YDR159W, strain sac3, hits give low values 0.98 | locus YDR162C, strain NBP2, hits give low values 1 | locus YDR195W, strain ref2 0.965 | locus YDR297W, strain sur2, hits give low values 0.997 | locus YDR318W, strain mcm21, hits give low values 0.956 | locus YDR334W, strain swr1, hits give low values 0.987 | locus YDR335W, strain msn5, hits give low values 0.993 | locus YDR388W, hits give low values 0.985 | locus YDR392W, strain spt3, hits give low values 0.99 | locus YDR502C, strain sam2, hits give low values 1.01 | locus YEL003W, strain gim4, hits give low values 0.994 | locus YEL037C, strain rad23, hits give low values 0.992 | locus YEL061C, strain CIN8 (second series), hits give low values 0.979 | locus YEL061C, strain CIN8, hits give low values 0.993 | locus YER015W, strain faa2, hits give low values 0.994 | locus YER016W, strain bim1, hits give low values 0.983 | locus YER110C, hits give low values 0.97 | locus YER111C, strain swi4, hits give low values 0.989 | locus YER155C, strain BEM2 (second series), hits give low values 0.989 | locus YER155C, strain BEM2, hits give low values 1 | locus YER167W, strain BCK2, hits give low values 0.997 | locus YFR010W, strain ubp6, hits give low values 0.99 | locus YGL078C, strain dbp3, hits give low values 1.01 | locus YGL086W, strain mad1, hits give low values 1.01 | locus YGL167C, strain pmr1, hits give low values 0.996 | locus YGL173C, strain kem1, hits give low values 1 | locus YGL227W, strain vid30, hits give low values 0.992 | locus YGL240W, strain doc1, hits give low values 1 | locus YGL248W, strain PDE1, hits give low values 1.02 | locus YGL253W, strain hxk2, hits give low values 0.989 | locus YGR135W, strain pre9, hits give low values 1.05 | locus YGR252W, strain gcn5, hits give low values 1.1 | locus YHR013C, strain ard1, hits give low values 0.981 | locus YHR027C, strain rpn1, hits give low values 1 | locus YHR030C, strain SLT2, hits give low values 0.998 and 0.954 | locus YHR079C, strain IRE1 (second series), hits give low values 0.992 | locus YHR079C, strain IRE1, hits give low values 0.973 | locus YHR094C, strain hxt1, hits give low values 0.965 | locus YHR129C, strain ARP1, hits give low values 1.02 | locus YHR142W, strain chs7, hits give low values 0.995 | locus YHR200W, strain rpn10, hits give low values 0.991 | locus YIL066C, strain RNR3, hits give low values 0.995 | locus YIL073C, strain SPO22, hits give low values 1.07 | locus YIL125W, strain kgd1, hits give low values 0.967 | locus YIR030C, strain dcg1, hits give low values 1.01 | locus YJL092W, strain hpr5, hits give low values 0.993 | locus YJL095W, strain BCK1 (second series), hits give low values 0.993 | locus YJL095W, strain BCK1, hits give low values 1.09 and 0.974 | locus YJL115W, strain asf1, hits give low values 0.982 | locus YJL129C, strain trk1, hits give low values 1 | locus YJL134W, strain LCB3, hits give low values 0.985 | locus YJL154C, strain vps35, hits give low values 0.991 | locus YJL164C, strain tpk1, hits give low values 0.994 | locus YJL166W, strain qcr8, hits give low values 0.996 | locus YJL168C, strain set2, hits give low values 0.984 | locus YJL187C, strain SWE1 (second series), hits give low values 1.01 | locus YJL187C, strain SWE1, hits give low values 1 | locus YJR043C, strain POL32, hits give low values 1.02 | locus YJR066W, strain TOR1, hits give low values 0.927
